For 36 compounds, cytotoxicity call results are on record in the antibiotic and cytotoxicity screens of Wong et al. (2023).

The whole screen tested about 39,000 compounds, of which about 3,300 (8.5%) were called active. The sample as a whole holds a higher share of actives than the screen did.

The experiment has as its system HepG2. As to the kind of experiment: cytotoxicity call (relative viability < 0.9). Conditions: 10 µM.
On to `Cc1noc(C)c1NC(=O)N(C)C[C@@H]1Oc2c(NC(=O)Nc3ccc(C(F)(F)F)cc3)cccc2C(=O)N([C@@H](C)CO)C[C@H]1C`, for which the cytotoxicity call is “inactive”. Next, `Nc1c2c(nc3ccccc13)CCCC2`: “inactive”; `COc1ccc([Si](C)(C)[C@H]2[C@H](CC(=O)N3CCC[C@H]3CO)O[C@@]3(C(=O)N(Cc4cccc(N5C(=O)c6cccc7cccc5c67)c4)c4ccccc43)[C@@H]2C)cc1`: “inactive”. Next, `C[C@@H]1CN([C@H](C)CO)C(=O)Cc2cc(NC(=O)Cc3cn(C)c4ccccc34)ccc2O[C@H]1CN(C)Cc1ccc(C(=O)Nc2ccccc2N)cc1`: “inactive”; `COc1ccccc1CNC(=O)C[C@@H]1CC[C@H]2[C@@H](COC[C@H](O)CN2C(=O)Nc2ccc(F)cc2)O1`: “inactive”. Next, `C[C@H]1CN([C@@H](C)CO)C(=O)c2cc(NC(=O)Nc3ccc(C(F)(F)F)cc3)ccc2O[C@@H]1CN(C)Cc1ccncc1`: “active”; `C[C@@H]1CCCCO[C@@H](CN(C)S(=O)(=O)c2cccs2)[C@H](C)CN([C@H](C)CO)C(=O)c2cc(NC(=O)Nc3ccccc3)ccc2O1`: “active”; `C[C@@H]1CN([C@@H](C)CO)C(=O)CCCn2nncc2CO[C@H]1CN(C)Cc1ccc2c(c1)OCCN2C`: “inactive”. As to `Cc1noc(C)c1NC(=O)N[C@@H]1C=C[C@@H](CC(=O)NCCCN(C)C)O[C@H]1CO`, the cytotoxicity call is “inactive”. Next, `COc1ccc(CN(C)C[C@@H]2OCCCC[C@H](C)Oc3ccc(NS(=O)(=O)c4ccc(Cl)cc4)cc3C(=O)N([C@H](C)CO)C[C@@H]2C)cc1`: “active”. For the compound `Cc1noc(C)c1NC(=O)Nc1ccc2c(c1)C(=O)N([C@H](C)CO)C[C@H](C)[C@H](CN(C)Cc1ccc(Cl)c(Cl)c1)OCCCC[C@H](C)O2`, the cytotoxicity call was “inactive”.

Take `C[C@@H]1CCCCO[C@H](CN(C)CC2CCCCC2)[C@H](C)CN([C@@H](C)CO)C(=O)c2cc(NC(=O)Nc3cccc4ccccc34)ccc2O1`: the cytotoxicity call was “active”. Turning to `C[C@@H]1CN([C@@H](C)CO)C(=O)c2cccc(NC(=O)Nc3ccccc3)c2O[C@@H]1CN(C)C(=O)Nc1ccc(C(F)(F)F)cc1`, the cytotoxicity call was “inactive”. The result for `C[C@@H]1CN([C@@H](C)CO)S(=O)(=O)c2ccc(C#Cc3ccccc3)cc2O[C@@H]1CN(C)C(=O)CN(C)C` reads “active”; that for `C[C@@H]1CN([C@@H](C)CO)C(=O)c2cc(NC(=O)NC3CCCCC3)ccc2O[C@@H](C)CCCCO[C@@H]1CN(C)S(=O)(=O)c1ccc(F)cc1`, “inactive”; that for `Cc1cc(C)n(C(=O)Cn2cc([N+](=O)[O-])cn2)n1`, “inactive”. For the compound `C[C@@H]1CN([C@H](C)CO)C(=O)Cc2cc(NC(=O)Cn3cnnn3)ccc2O[C@@H]1CN(C)Cc1ccc(C(=O)Nc2ccccc2N)cc1`, the cytotoxicity call is “inactive”. As for `OCc1cccnc1`, the cytotoxicity call is “inactive”. The result for `COc1ccc(NC(=O)Nc2ccc3c(c2)C(=O)N([C@@H](C)CO)C[C@@H](C)[C@H](CN(C)Cc2ccc(C(F)(F)F)cc2)OCCCC[C@H](C)O3)cc1` reads “inactive”; that for `CC(=O)n1cc([C@@H]2C=C(C(=O)N3CCN(Cc4ccc5c(c4)OCO5)CC3)O[C@H](OCc3ccc(COC(=O)NCCCCCC(=O)NO)cc3)C2)c2ccccc21`, “inactive”; that for `COc1ccc(S(=O)(=O)Nc2ccc3c(c2)C(=O)N([C@@H](C)CO)C[C@H](C)[C@H](CN(C)C(=O)Nc2cccc4ccccc24)OCCCC[C@H](C)O3)cc1`, “active”.

Regarding `C[C@@H]1CCCCO[C@H](CN(C)Cc2ccc(Cl)c(Cl)c2)[C@@H](C)CN([C@@H](C)CO)C(=O)c2cc(NS(=O)(=O)c3ccc(Cl)cc3)ccc2O1`, the cytotoxicity call is “active”. Turning to `C[C@@H]1CN([C@@H](C)CO)C(=O)c2c(c3ccccc3n2C)-c2ccccc2CO[C@@H]1CN(C)C(=O)Nc1ccc(F)cc1`, the cytotoxicity call was “inactive”. Next, `CC(C)NC(=O)N(C)C[C@@H]1Oc2c(NC(=O)C3CCCCC3)cccc2C(=O)N([C@H](C)CO)C[C@@H]1C`: “inactive”. The result for `C[C@@H]1CN([C@@H](C)CO)C(=O)c2cc(C#CC3(O)CCCC3)cnc2O[C@H]1CN(C)C(=O)CN(C)C` reads “inactive”; that for `COc1ccc(S(=O)(=O)N(C)C[C@H]2OCCCC[C@H](C)Oc3ccc(NC(=O)NC4CCCCC4)cc3C(=O)N([C@H](C)CO)C[C@@H]2C)cc1`, “inactive”; that for `C[C@H]1CCCCO[C@H](CN(C)Cc2ccc3c(c2)OCO3)[C@@H](C)CN([C@@H](C)CO)C(=O)c2cc(NC(=O)Nc3ccc(F)cc3)ccc2O1`, “active”. With `C[C@H](CO)N1C[C@H](C)[C@@H](CN(C)C(=O)Nc2cccc3ccccc23)OCCCC[C@H](C)Oc2ccc(NC(=O)CCCN(C)C)cc2C1=O`, the cytotoxicity call is “inactive”. As to `CC(=O)N1CCN(c2ccc(OCC3COC(Cn4ccnc4)(c4ccc(Cl)cc4Cl)O3)cc2)CC1` (centres undefined), the cytotoxicity call was “inactive”. In the case of `CCCCCC[C@@H](O)CC=CCCCCCCCC(=O)O`, the cytotoxicity call was “inactive”. Next, `COc1cc(/C=C/C(=O)N2CCC=CC2=O)cc(OC)c1OC(=O)CCCCCCCCCCC(=O)Oc1c(OC)cc(/C=C/C(=O)N2CCC=CC2=O)cc1OC`: “inactive”; `Cc1ccc(S(=O)(=O)Nc2ccc3c(c2)C(=O)N([C@@H](C)CO)C[C@H](C)[C@@H](CN(C)S(=O)(=O)c2ccc(F)cc2)OCCCC[C@@H](C)O3)cc1`: “inactive”.

For `COC(=O)[C@@H](C)S(=O)(=O)NC(=O)c1cnc2ccccn2c1=O`, the cytotoxicity call was “inactive”. The result for `Cc1noc(C)c1NC(=O)N(C)C[C@H]1Oc2ccc(NC(=O)NC(C)C)cc2CC(=O)N([C@H](C)CO)C[C@H]1C` reads “inactive”; that for `C[C@H]1CN([C@@H](C)CO)C(=O)c2cccc(NC(=O)Nc3ccc4c(c3)OCO4)c2O[C@@H]1CN(C)S(C)(=O)=O`, “inactive”. Regarding `C[C@@H]1CN([C@@H](C)CO)S(=O)(=O)c2ccc(C#Cc3ccncc3)cc2O[C@H]1CN(C)S(=O)(=O)c1ccc(F)cc1`, the cytotoxicity call is “active”.
